Assay results: PubChem BioAssay (NCI)
Values joined by “and” are separate entries in the source; they are usually repeats but may differ in a detail not shown here. Identical values can stand only once. The panel holds about 83,000 compounds, 20% with a hit somewhere; the sample as a whole holds those more often.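 Plates (96-well) were seeded with cells, treated with compound at one concentration, and incubated for 48 hours before percent growth was determined.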 Active and inactive are the calls of the source. How the source made its calls: active means growth percent below 10; inactive means the rest.

Columns and labels:
Experiment in all cases: NCI-60 one-dose screen, 48 h (100 = growth as untreated, 0 = no growth, -100 = all killed)
Conditions in all cases: 10 µM unless noted
NCI-H23 lung = tested on: NCI-H23 lung
NCI-H226 lung = tested on: NCI-H226 lung
NCI-H322M lung = tested on: NCI-H322M lung
HOP-62 NSCLC = tested on: HOP-62 NSCLC
NCI-H460 lung = tested on: NCI-H460 lung
HOP-92 NSCLC = tested on: HOP-92 NSCLC
786-0 renal = tested on: 786-0 renal
COLO 205 colon = tested on: COLO 205 colon
A549/ATCC NSCLC = tested on: A549/ATCC NSCLC
NCI-H522 lung = tested on: NCI-H522 lung

| SMILES | growth (NCI-H23 lung) | growth (NCI-H226 lung) | growth (NCI-H322M lung) | growth (HOP-62 NSCLC) | growth (NCI-H460 lung) | growth (HOP-92 NSCLC) | growth (786-0 renal) | growth (COLO 205 colon) | growth (A549/ATCC NSCLC) | growth (NCI-H522 lung) |
| --- | --- | --- | --- | --- | --- | --- | --- | --- | --- | --- |
| O=C(O)C(F)F | 107% (inactive) | 89.9% (inactive) | 114% (inactive) | 86.9% (inactive) | 89.2% (inactive) | 107% (inactive) | 106% (inactive) | 105% (inactive) |  |  |
| CC[C@H](C)[C@H](NC(=O)c1cnccn1)C(=O)N(C)[C@H](C[C@@H](OC(C)=O)c1nc(C(=O)N[C@@H](Cc2ccccc2)C[C@H](C)C(=O)OC)cs1)C(C)C | 26.2% (inactive) | 33.6% (inactive) | 46.3% (inactive) | 17.6% (inactive) | 8.2% (active) | 16.9% (inactive) | 24.2% (inactive) | -20.3% (active) | 19.2% (inactive) |  |
| CO/N=C1\CC[C@]2(C)[C@H]3CC[C@]4(C)C(=O)CC[C@H]4[C@@H]3C[C@@H]3SC(N)=N[C@@]32C1 | 99.4% (inactive) | 107% (inactive) | 105% (inactive) | 112% (inactive) | 98.9% (inactive) | 105% (inactive) | 98% (inactive) | 111% (inactive) | 101% (inactive) |  |
| Cn1cc(C(=O)C[n+]2ccccc2)c2ccccc21 | 91.7% (inactive) | 99.1% (inactive) | 104% (inactive) | 95.6% (inactive) | 107% (inactive) | 92.1% (inactive) | 97.4% (inactive) | 101% (inactive) | 102% (inactive) |  |
| CCCCOC(N)=O | 100% (inactive) | 103% (inactive) | 102% (inactive) | 105% (inactive) | 106% (inactive) |  | 104% (inactive) | 108% (inactive) | 109% (inactive) | 106% (inactive) |
| O=C(O)C1C(C(=O)O)C2(Cl)C(Cl)=C(Cl)C1(Cl)C2(Cl)Cl (centres undefined) | 96.8% (inactive) and 100% (inactive) | 98.5% (inactive) and 114% (inactive) | 106% (inactive) and 117% (inactive) | 99.6% (inactive) and 111% (inactive) | 101% (inactive) and 111% (inactive) | 94.3% (inactive) and 94.8% (inactive) | 111% (inactive) and 99.2% (inactive) | 101% (inactive) and 119% (inactive) | 104% (inactive) and 95.8% (inactive) |  |
| O=C(O)c1ccccc1N(CCO)CCCl | 99% (inactive) | 102% (inactive) | 90.3% (inactive) | 95.1% (inactive) | 111% (inactive) | 79.3% (inactive) | 107% (inactive) | 100% (inactive) | 98.1% (inactive) |  |
| O=NN1CCCCC1 | 104% (inactive) | 109% (inactive) | 128% (inactive) | 102% (inactive) | 116% (inactive) | 110% (inactive) | 103% (inactive) | 107% (inactive) | 102% (inactive) |  |
| O=C(O)C(Br)CBr (centres undefined) | 99.2% (inactive) | 103% (inactive) | 92.5% (inactive) | 101% (inactive) | 102% (inactive) |  | 96.4% (inactive) | 111% (inactive) | 97.6% (inactive) | 75.9% (inactive) |
| N#CC(N)c1ccccc1 (centres undefined) | 109% (inactive) | 100% (inactive) | 113% (inactive) | 114% (inactive) | 102% (inactive) | 113% (inactive) | 105% (inactive) | 116% (inactive) | 109% (inactive) |  |
| CCCCCCCCCCCCCCCC[N+](C)(C)Cc1ccccc1 | 9.06% (active) and -49.4% (active) | 21.5% (inactive) and -6.4% (active) | 63.3% (inactive) and 33.8% (inactive) | 17.9% (inactive) and -86.3% (active) | 15.7% (inactive) and -100% (active) | -39.2% (active) and -55.5% (active) | 11% (inactive) and -94.1% (active) | -30.4% (active) and -100% (active) |  |  |
| C[Se]/C=C1/C(=O)N(c2c(Cl)cccc2Cl)c2ccccc21 | 39% (inactive) | 10.9% (inactive) | 37.5% (inactive) | 22% (inactive) | 14.6% (inactive) | 15.7% (inactive) | 51.1% (inactive) | 38.9% (inactive) | 7.85% (active) |  |
| Cc1cc(NC(=O)NCCCOc2ccc(N3C(N)=NC(N)=NC3(C)C)cc2Cl)ccc1S(=O)(=O)F | 24.1% (inactive) | 55.7% (inactive) | 54.2% (inactive) | 51.9% (inactive) | 13.6% (inactive) | 74.6% (inactive) | 40.1% (inactive) | 27.9% (inactive) | 14.7% (inactive) |  |
| N#CCN(CC#N)[N+](=O)[O-] | 109% (inactive) | 97.9% (inactive) | 110% (inactive) | 102% (inactive) | 104% (inactive) | 84.9% (inactive) | 103% (inactive) | 110% (inactive) | 106% (inactive) |  |
